# Screens (PubChem BioAssay)
# Only some compounds are listed: those with a hit (about 18% of all), similar ones and a draw of the others.
# DT40 TDP1 CPT: growth inhibition of DT40 Tdp1-/-;hTDP1 cells with camptothecin (screen for TDP1 inhibitors). chicken DT40 Tdp1-/-;hTDP1 cells + 20 nM CPT, ATP luminescence, 48 h. Potency, µM (titrated, usually from 46.2 µM), for inactives: at the top dose activity change, negative = growth inhibition, hits mostly inhibitors. actives 12% (n = 420,000); also: potency is read from the fitted curve at half-maximal effect; nearly all actives have a fitted effect of over 55% in size
#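 Chicken DT40 Tdp1-/- cells stably complemented with human TDP1 were seeded at 400 cells/well in medium containing 20 nM camptothecin, exposed to pin-transferred compounds, and grown at 37 °C for at least 48 hr. Viability was read as ATP luminescence.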
# TDP1 cell noCPT: qHTS for Inhibitors of human tyrosyl-DNA phosphodiesterase 1 (TDP1): qHTS in cells in absence of CPT | DT40 Tdp1-/- hTDP1 cells, no CPT, ATP luminescence, 48 h | Potency, µM (doses to about 46.2 µM), inactives show at the top dose activity change, negative = growth inhibition, most hits filed as inhibitors | actives 15% (n = 420,000) | AID 686978, 2013; also: potency is read from the fitted curve at half-maximal effect; nearly all actives have a fitted effect of over 55% in size
#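 Camptothecin absent (DMSO only). Human TDP1-complemented DT40 knockout cells, 400 cells/well, 37 °C for minimum 48 hr; ATP measured via CellTiter-Glo, 30 min dark incubation, luminescence.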
# Six1-Eya2 blk: inhibitors of human Six1/Eya2 interaction; Q15475+O00167; activity change, % (test concentration not listed); AlphaScreen GST-Six1/His-Eya2 binding, biochemical; hits give low values; actives 0.56% (n = 360,000); in the data active = activity change below about -65%; inconclusive = mostly about -30% to -63%
#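 AlphaScreen luminescence read after one hour at 37 °C in darkness. Pin-transferred compounds met GST-Six1 and His-Eya2 protein (5X stock 250 nM/500 nM) plus glutathione donor and Ni-chelate acceptor beads (5X, 50 ug/mL).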
# IL1B secr inh: blocks inflammasome-driven IL-1 beta release | THP-1 LPS/ATP IL-1B secretion, AlphaLISA, 16 h; hits give low values | AID 743279 | activity change, % at 57.5 µM | actives 4.7% (n = 360,000); in the data active = activity change below about -50%; inconclusive = mostly about -30% to -49%
#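 THP-1 cells pretreated 1 hr with compounds (up to 57.5 uM final), then stimulated with LPS (250 ng/mL final) plus ATP (1.25 mM final); secreted IL-1B measured by AlphaLISA after 16 hr, decreased signal indicating inhibition.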
# CtBP-E1A blk: CtBP/E1A binding inhibition | AlphaScreen GST-E1A/His-CtBP binding, 1536-well; hits give low values | activity change, % (no concentration beside the values) | actives 0.49% (n = 340,000) | AID 651724; in the data active = activity change below about -65%; inconclusive = mostly about -30% to -63%
#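 Steps: dispense buffer (Tris pH 8.0, NaCl 300 mM, TCEP 1 mM, BSA, Tween 20); add 5X protein mix (GST-E1A, His-CtBP, 125 nM each); pin 23 nL compound; 2 h at 37 °C, dark; add 5X beads (50 ug/mL); 1 h; read.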
# TDP1 inh: TDP1 (human) enzyme inhibition; Q9NUW8; recombinant TDP1, AlphaScreen DNA substrate cleavage; Potency, µM (top dose mostly 130 µM), for the others: at the highest dose activity change, negative = inhibition, actives largely listed as inhibitors; actives 0.28% (n = 350,000); also: potency is read from the fitted curve at half-maximal effect; nearly all actives have a fitted effect of over 40% in size
# Target sequence (Q9NUW8 whole entry, looked up): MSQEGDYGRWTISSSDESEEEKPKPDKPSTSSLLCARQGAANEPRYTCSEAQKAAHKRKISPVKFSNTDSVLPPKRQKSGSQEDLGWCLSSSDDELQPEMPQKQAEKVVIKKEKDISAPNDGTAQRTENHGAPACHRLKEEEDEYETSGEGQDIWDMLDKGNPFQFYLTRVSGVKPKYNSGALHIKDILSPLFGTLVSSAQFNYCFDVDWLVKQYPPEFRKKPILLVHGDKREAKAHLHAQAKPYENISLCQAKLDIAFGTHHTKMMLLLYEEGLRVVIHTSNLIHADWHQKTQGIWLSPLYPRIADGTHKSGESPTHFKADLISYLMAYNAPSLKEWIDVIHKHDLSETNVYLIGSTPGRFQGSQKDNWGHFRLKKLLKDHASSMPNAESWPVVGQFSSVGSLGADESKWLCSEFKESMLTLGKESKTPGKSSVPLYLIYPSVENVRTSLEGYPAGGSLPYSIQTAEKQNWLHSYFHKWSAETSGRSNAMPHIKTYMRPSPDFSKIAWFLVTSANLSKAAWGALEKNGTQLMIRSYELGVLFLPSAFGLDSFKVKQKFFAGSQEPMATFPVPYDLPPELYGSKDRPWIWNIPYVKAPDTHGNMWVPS
#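 E. coli-derived human Tdp1, 1 nM final. Cpd preinc 15 min RT; substrate 15 nM final, 5 min RT; AS bead mix 10 ug/ml final, 10 min RT. Signal loss = tyrosine-FITC cleavage. No-enzyme wells = max signal.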
# The depositor's hits bear a star; ? = inconclusive; · = not tested or not shown; ! = not active in a repeat; [ ] = another dose, or the depositor's remark. Unless noted, calls follow the shape of the dose curve; as a rule, active = well fitted curve in the direction sought with a large enough effect; inconclusive = small, poorly fitted or top-dose-only effect, or another doubt; inactive = no such curve, though single readings can be large; an effect the other way counts as inactive or inconclusive. % is scaled to controls: 0 for no effect and ±100 for the full control effect.
SMILES,DT40 TDP1 CPT,TDP1 cell noCPT,Six1-Eya2 blk,IL1B secr inh,CtBP-E1A blk,TDP1 inh
Cn1c(SCC(=O)NCC2CCCO2)ncc(C(=O)Nc2ccc(Cl)cc2)c1=O (stereo not drawn),7.3µM*,9.2µM*,-7,-15,8,-5%
O=[N+]([O-])c1ccc(CSc2ccc(S(=O)(=O)N3CCCCC3)cn2)cc1,?,?,-18,-50*,-17,1%
Cc1cccc(Cn2c(SCc3ccc(C(=O)NCc4ccccc4F)cc3)nc3cccnc32)c1,?,21µM*,·,·,·,10%
O=C(Cn1cc(C(F)(F)F)ccc1=O)N/N=C/c1ccc(O)cc1,2%,7%,0,0,8,-1%
CCc1ccccc1NC(=O)N[C@H](C(=O)O)C(C)CC (stereo partly drawn),?,15µM*,2,20,3,0%
CCCc1ncc(CN2CCC(C(=O)Nc3cccc(-c4cscn4)c3)CC2)cn1,?,29µM*,-3,-8,-14,13%
CNc1nc(Cl)nc2c1ncn2-c1ccccc1,10%,-7%,-4,0,-1,·
COC(=O)c1[nH]c2cc(OC)ccc2c1NC(=O)CCN1CCN(c2cccc(C)c2C)CC1,?,21µM*,-21,-15,-28,4%
Cc1ccc2c(c1)-c1c(ssc1=S)C(C)(C)N2C(=O)c1ccco1,?,16µM*,?,-57*,11,10%
CCCn1cc(CN2CCC(C(=O)Nc3cccc(-c4cscn4)c3)CC2)c(C)n1,?,?,-6,-72*,-14,-1%
Cc1nc2ccccc2nc1CSc1nncs1,2%,-13%,-5,5,0,4%
O=C(Nc1ccc(Cc2ccncc2)cc1)C1CCC(N2C(=O)C3CC=CCC3C2=O)CC1 (stereo not drawn),21µM*,16µM*,-6,-71*,10,7%
CCN(C(=O)COc1ccc(N(C)S(=O)(=O)c2ccc(NC(C)=O)cc2)cc1)C1CCCCC1,?,?,-8,-19,-6,2%
C=CCNc1nc(C(=O)OCC(=O)NCc2cccc(Cl)c2)cs1,0%,5%,1,-1,0,1%
CCN1C(=O)[C@H]2[C@@H](c3ccc(C)cc3)N3C(=O)N(c4ccccc4)C(=O)[C@@]3(Cc3ccccc3)[C@H]2C1=O,-10%,-1%,0,17,4,·
CN1CCN(C(=O)c2cnn(-c3ccccc3)c2C2CCN(C(=O)OC(C)(C)C)CC2)CC1,-3%,-10%,·,·,·,0%
CCCCCCN(CCCCCC)C(=O)Cc1c(-c2ccc(F)cc2)[nH]c2ccccc12,9.4µM*!,13µM*,0,-12,4,9%[56.1 µM]
CCOc1ccccc1C(=O)Nc1cc(-c2nc3cccnc3s2)ccc1C,8.2µM*,5.2µM*,·,·,·,9%
CCC(C)NC(=O)CSc1ncnc2sccc12 (stereo not drawn),8%,18%,6,?,1,2%
COc1cc(CNCCO)cc(Cl)c1OCc1ccc(Cl)cc1Cl,?,21µM*,-2,-83*,-2,-3%
COc1ccc(C2CC(=O)c3cc(OC)ccc3O2)cc1 (stereo not drawn),-27%,?,3,-26,11,·
CCc1ccc(OCC(=O)N(Cc2ccc(C)cc2)Cc2ccco2)cc1,?,21µM*,·,·,·,-1%
C=CCn1c(CSc2nc3ccccc3s2)n[nH]c1=S,3%,-3%,-6,26,3,8%
COc1ccc(/C=C(\C#N)c2cc(OC)c(OC)cc2[N+](=O)[O-])cc1,-23%,-23%,3,23,0,·
